This is an account of results in PubChem BioAssay AID1224858 (National Center for Advancing Translational Sciences (NCATS), 2016).

SMILES strings stand for the structures. Results filed as inconclusive are left out. Activity calls are given as the source filed them. The call rests on the fitted dose curve; in most records, active means well fitted inhibition curve with a large enough effect; inconclusive means small, poorly fitted or top-dose-only effect; inactive means no such curve, though single readings can be large or run the other way.

This assay in a line: Confirmation assay for measurement of the activity of small molecule inhibitors on Zika virus induced Caspase-3 activity in human astrocytes. Particulars: ZIKV-induced caspase-3/7 luminescence, 6 h; series mostly up to 46.1 µM. The method, boiled down:
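Human astrocytes were pretreated 1 h with compound, then infected with ZIKV (2 FFU/cell) for 6 h at 37 C. Caspase-3/7 activity by Caspase-Glo luminescence; percent inhibition versus uninfected and infected wells.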
In the case of `O=C(O)c1ccccc1Nc1cccc(C(F)(F)F)c1`, the Potency is 6.9 µM (active).

On to `O=C(O)[C@@H](c1ccc(OCc2ccc3ccccc3n2)cc1)C1CCCC1`, for which the Potency was 8.69 µM (active).

`CCCCC1C(=O)N(c2ccccc2)N(c2ccc(O)cc2)C1=O` (configuration not stated): the Potency result is “inactive”.

For `O=C1c2ccccc2-[n+]2ccc3c([nH]c4ccccc43)c21`, the Potency is 7.74 µM (active).

Turning to `Cc1cc(O)c2c(c1)C(=O)c1cc(O)cc(O)c1C2=O`, the Potency is 2.75 µM (active).

As for `COc1cc2nc(N3CCN(C(=O)C4CCCO4)CC3)nc(N)c2cc1OC` (configuration not stated), the Potency was 10.9 µM (active).

With `Cc1c(C(=O)O)c(O)cc2c1C(=O)c1c(O)c([C@@H]3O[C@H](CO)[C@@H](O)[C@H](O)[C@H]3O)c(O)c(O)c1C2=O`, the Potency result is “inactive”.

Take `COc1ccc(CC2=NN3C([C@@H](CCc4ccccc4)[C@@H](C)O)=NC(C)C3C(=O)N2)cc1OC` (some centres not stated): the Potency result is “inactive”.

As for `NC(=O)c1cccc2[nH]c(-c3ccc([C@H]4CCCN4)cc3F)nc12`, the Potency is 13.8 µM (active).

In the case of `CO[C@H]1C(=O)[C@]2(C)[C@@H](OC)C[C@H]3OC[C@@]3(OC(C)=O)[C@H]2[C@H](OC(=O)c2ccccc2)[C@]2(O)C[C@H](OC(=O)[C@H](O)[C@@H](NC(=O)OC(C)(C)C)c3ccccc3)C(C)=C1C2(C)C`, the Potency result is “inactive”.

Turning to `O=S(=O)(O)CCSSCCS(=O)(=O)O`, the Potency entry is “inactive”.

As for `O=S(=O)(O)c1ccc2nc(-c3ccccc3)[nH]c2c1`, the Potency is 1.95 µM (active).

Regarding `COc1cccc(-c2cc(=O)c3ccccc3o2)c1N`, the Potency is 6.9 µM (active).

Take `COc1cc(NC(C)CCCN)c2ncccc2c1` (configuration not stated): the Potency entry was “inactive”.

For `Cc1cccc(C#Cc2ccccc2)n1`, the Potency is 6.15 µM (active).

Regarding `CC(C)(C)OC(=O)CN(Cc1ccc(Cl)cc1)Cc1ccc([N+](=O)[O-])s1`, the Potency entry was “inactive”.

With `N#C/C(=C\c1ccc(O)c(O)c1)C(=O)Nc1ccccc1`, the Potency is 21.8 µM (active).

With `CC=CC[C@@H](C)C(=O)[C@H]1C(=O)N[C@@H](C(C)C)C(=O)N(C)CC(=O)N(C)[C@@H](CC(C)C)C(=O)N[C@@H](C(C)C)C(=O)N(C)[C@@H](CC(C)C)C(=O)N[C@@H](C)C(=O)N[C@H](C)C(=O)N(C)[C@@H](CC(C)C)C(=O)N(C)[C@@H](CC(C)C)C(=O)N(C)[C@@H](C(C)C)C(=O)N1C`, the Potency result was “inactive”.

In the case of `O=c1oc2cc(O)ccc2s1`, the Potency entry was “inactive”.

With `CC(C)OC(=O)CCCC=CC[C@@H]1[C@H](C=C[C@@H](O)COc2cccc(C(F)(F)F)c2)[C@H](O)C[C@@H]1O`, the Potency result is “inactive”.

As for `Cc1nc(N)sc1-c1ccnc(Nc2ccc(N3CCOCC3)cc2)n1`, the Potency result is “inactive”.

As for `CCN1/C(=C/C=C/c2sc3ccccc3[n+]2CC)Sc2ccccc21`, the Potency entry was “inactive”.

As to `O[C@@H](COc1cccc2ncccc12)CN1CCN(C2c3ccccc3[C@@H]3[C@H](c4ccccc42)C3(F)F)CC1` (some centres not stated), the Potency entry is “inactive”.

As to `COc1ccc(/C=C/C(=O)Nc2ccccc2C(=O)O)cc1OC`, the Potency is 13.8 µM (active).

Take `COc1ccc(C=CC(=O)Nc2ccccc2C(=O)O)cc1OC`: the Potency is 17.3 µM (active).

`Cc1ccc2c(n1)Oc1ccc(C(C)C(=O)OCC(=O)N(C)C)cc1C2` (configuration not stated): the Potency is 19.5 µM (active).

Regarding `CC(=O)Oc1cccc2c1C(=O)c1c(OC(C)=O)cc(C(=O)O)cc1C2=O`, the Potency is 15.5 µM (active).

Turning to `Cc1c(NC(=O)c2ccc(C(C)(C)C)cc2)cccc1-c1cn(C)c(=O)c(Nc2ccc(C(=O)N3CCOCC3)cc2)n1`, the Potency entry is “inactive”.

In the case of `NC1CCC(Nc2nc(Nc3ccc(C(=O)N4CCCCC4)cc3)c3ncn(-c4cccc(F)c4)c3n2)CC1` (configuration not stated), the Potency result is “inactive”.

As for `O=C(/C=C/c1ccc(O)cc1)c1ccc(O)cc1O`, the Potency is 2.75 µM (active).

As for `CN(C)CCCSc1ccccc1NC(=O)/C=C/c1ccccc1`, the Potency is 13.8 µM (active).

On to `CC(=Cc1ccccc1)C=C1SC(=S)N(CC(=O)O)C1=O`, for which the Potency was 19.5 µM (active).
